# Screens deposited in PubChem by National Center for Advancing Translational Sciences (NCATS).
# AMA1 RON2 block – disrupts binding of P. falciparum AMA1 to RON2. Potency, µM (series often up to 58.2 µM), actives largely listed as inhibitors. actives 0.2% (n = 360,000). AlphaScreen AMA1-biotinylated RON2 peptide binding; also: nearly all actives have a fitted effect of over 45% in size
#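 AMA1 (3D7) with his tag at 25 nM final met compounds first, then biotinylated RON2 peptide at 25 nM; detection used donor plus acceptor beads, 10 µg/mL apiece, read by AlphaScreen after 30 min at room temperature.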
# Pf growth 48h – P. falciparum growth inhibition at 48 hours (one generation); P. falciparum luciferase growth in erythrocytes, 48 h; Potency, µM (top dose mostly 28.7 µM), actives largely listed as inhibitors; actives 5.9% (n = 310,000)
#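 Erythrocytes infected with P. falciparum carrying an integrated firefly luciferase reporter (2% hematocrit, 0.1% parasitemia final) were exposed to compounds in RPMI 1640 with 0.5% Albumax at 37 C, 5% CO2. Growth inhibition was scored as reduced luminescence.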
# SARS PLP yeast – inhibitors of SARS-CoV papain-like protease in yeast | AID 485353 | actives 0.19% (n = 330,000) | Potency, µM (doses to about 32.9 µM), most hits filed as activators | S. cerevisiae expressing SARS-CoV PLpro, growth rescue; calls by dose curve; also: nearly all actives have a fitted effect of over 55% in size
# HCV inhibitor – inhibitors of hepatitis C virus infection; Huh7.5.1 HCVcc-Cre infection, luciferase reporter, 44 h; Potency, µM (highest dose often 41.8 µM), hits mostly inhibitors; actives 3.4% (n = 340,000)
#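 Reporter virus HCVcc-Cre (~0.5 moi) infects cells exposed to compound; seeding density 1,000 cells/well with 4 h settling beforehand. Luminescence, 15 sec read, taken 44 h post-infection following a 15 min RT substrate incubation.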
# Pf growth 96h – inhibits malaria parasite growth, 96 h | P. falciparum luciferase reporter growth, 96 h | Potency, µM (titrated, usually from 28.7 µM), hits mostly inhibitors | actives 6.9% (n = 320,000) | AID 504834
#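 P. falciparum expressing integrated firefly luciferase grown in erythrocytes (2% hematocrit, 0.05% parasitemia final) with compounds for 96 hours at 37 C, 5% CO2. Growth inhibition read as loss of luminescence after adding luciferase detection reagent.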
# NS1 inh – blocks influenza NS1 protein function. Potency, µM (top dose mostly 46.1 µM). AID 2326. actives 0.4% (n = 270,000); calls by dose curve; also: actives are rising curves; nearly all actives have a fitted effect of over 50% in size
#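 A cell-based growth assay was used: compounds that relieve NS1-induced slow growth of budding yeast raise OD600. Assay medium was yeast nitrogen base with ammonium sulphate and -URA supplement, pH 6.0, with 2% galactose.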
# Numbers stand for hits; . = inactive; ? = inconclusive; / = no result given; [ ] = dose if it differs, or a comment. This is a sample that favours compounds with a hit; in the whole collection about 12% have one here. Unless noted, calls follow the shape of the dose curve; as a rule, active = well fitted curve in the direction sought with a large enough effect; inconclusive = small, poorly fitted or top-dose-only effect, or another doubt; inactive = no such curve, though single readings can be large; an effect the other way counts as inactive or inconclusive.
SMILES,AMA1 RON2 block,Pf growth 48h,SARS PLP yeast,HCV inhibitor,Pf growth 96h,NS1 inh
CC(C)n1cnc2c(Nc3cccc(Cl)c3)nc(NCCCO)nc21,.,?,.,11.2µM,14.7µM,.
CCOc1ccc(NC(=O)c2cc(OC)nc3ccccc23)cc1,.,.[0.00184 µM],.,?,.,.
CCN(CC)CCN(Cc1cc2cc3c(cc2[nH]c1=O)OCO3)C(=S)NCCCOC,.,.,.,.,13.1µM,.
O=C(NC(NNc1ccc([N+](=O)[O-])cc1)(C(F)(F)F)C(F)(F)F)c1ccccc1Cl,.,.,.,?,?,.
CC1CCN(C(=O)COC(=O)c2cc3ccccc3oc2=O)CC1,.,/,.,?,/,/
Cc1ccccc1NC(=O)NC1(C(=O)NCc2ccco2)CCCCC1,.,.,.,.,.,.
COc1ccc(CCn2c(=N)c(S(=O)(=O)c3ccc(C)cc3)cc3c(=O)n4ccccc4nc32)cc1,.,5.22µM,.,.,3.7µM,.
CC1CCc2c(N3CCC(O)CC3)c(F)cc3c(=O)c(C(=O)O)cn1c23 (stereo not drawn),.,15µM,/,.,6µM,/
CCOC(=O)c1cnc(-n2nc(C)cc2C)nc1NCc1ccc2c(c1)OCO2,.,4.7µM,.,?,/,.
COCCN(C(=O)C1CC1)c1nnc(-c2ccc(C)cc2)s1,.,.,.,.,?,.
Cc1ccc(C)c(S(=O)(=O)NCc2ccncc2)c1,.,?,.,?,?,.
Cc1ccccc1-n1nc(C)c2cc(C(=O)N3CCOCC3)sc21,.,.,.,.,3.3µM,.
CC(C)(C)c1ccc(OCC(=O)O)cc1,.,?,.,.,.,.
O=C(NC1CCCCCC1)C(=S)NCCc1ccccc1,.,.,.,.,10µM,.
CCCCN(C)C(=O)c1cc2c(Cl)nc3ccccc3c2s1,.,.,.,.,.,.
CCC(Oc1ccccc1)C(=O)NCCOC (stereo not drawn),.[2.32 µM],.,.,.,.,.
CC(C)CC(NS(=O)(=O)c1ccc2c(c1)oc(=O)n2C)C(=O)N1CC=C(c2ccccc2)CC1 (stereo not drawn),.,/,?,.,10µM,.
CCOc1ccccc1NC(=O)C(OC(=O)c1ccc(NC(=O)CC#N)cc1)c1ccccc1 (stereo not drawn),.,5.2µM,.,?,2.3µM,/
OCC1(CCOc2ccccc2)CCN(Cc2ccccc2C(F)(F)F)CC1,.,.,.,.,8.3µM,.
O=C(NCc1ccccn1)C1CCC(=O)N1C1CCCCC1 (stereo not drawn),.,/,.,?,1.85µM,.
O=C(Nc1ncccc1O)C1CCN(S(=O)(=O)c2ccc3ccccc3c2)CC1,.,?,.,.,.,/
Oc1ccc(Cl)cc1CNCc1ccc(Cl)nc1,.,?,.,.,?,/
C=CCSc1nc(N)c2c3c(sc2n1)CN(C)CC3,.,?,.,?,2.1µM,.
Cc1ccc(-c2c[n+](CC(=O)Nc3ccc(C)cc3C)c3n2CCC3)cc1,.,?,.,.,?,.
COc1ccc(N(CC(=O)NC2CCCC2)C(=O)Cn2nnc(-c3ccc(OC)c(OC)c3)n2)c(OC)c1,.,?,.,?,?,.
SMILES,AMA1 RON2 block,Pf growth 48h,SARS PLP yeast,HCV inhibitor,Pf growth 96h,NS1 inh
CCCCC(=O)Nc1ccc(C(=O)Nc2ccc(OC)cc2[N+](=O)[O-])cc1,.,.,.,?,3.7µM,.
O=C(CCNC(=O)OCc1ccccc1)NC1CCCCC1,.,.,.,.,3.7µM,.
CC(=O)Nc1ccc(NC(=O)c2cc(-c3cc(C)cc(C)c3O)n[nH]2)cc1,.,11.7µM,.,8.91µM,?,?
COc1ccc(OC)c(NC(=O)c2cccc(S(=O)(=O)N(Cc3ccccc3)c3ccccc3OC)c2)c1,.,14.7µM,.,.,7.38µM,.
COc1ccccc1Cn1c(=S)[nH]c2cc(C(=O)NCCN3CCOCC3)ccc2c1=O,.,10.4µM,.,?,.,.
Cc1cccc(NC(=S)NC(=O)c2ccco2)c1C,.,.,.,.,.,.
CCCCCCCNC(=O)C1(CC2CC(c3ccc(Cl)cc3)=NO2)CCN(C(=O)C2CCCC2)CC1 (stereo not drawn),.,.,.,.,9.28µM,.
O=S(=O)(NCCc1ccc(Cl)cc1)c1cccc2cccnc12,.,.,.,.,9.3µM,.
O=C(O)CCN1C(=O)/C(=C\c2cccc(OCC(=O)Nc3ccc(Cl)cc3)c2)SC1=S,.,.,.,.,.,.
COc1cc(NC(=O)c2ccc3c(c2)OCO3)c2ncccc2c1,.,.,.,?,/,.
CCCCNC(=O)C1(C)CCN1C(=O)c1oc2ccccc2c1C (stereo not drawn),.,/,/,/,/,/
COc1cc(CNc2nnnn2C)ccc1OCc1c(F)cccc1Cl,.,.,.,.,.,.
Cc1ccccc1C1c2[nH]c3ccccc3c2C[C@H]2C(=O)N(C3CC3)CC(=O)N12 (stereo partly drawn),.,12µM,.,.,3.7µM,.
CC1=C(C(=O)N2CCOCC2)CC(CC(=O)NCCc2ccccn2)C(=O)N1Cc1ccccc1 (stereo not drawn),.,/,/,/,/,/
CCOC(=O)C1=CCN(S(=O)(=O)c2ccc(C)cc2)C1c1cccc2ccccc12 (stereo not drawn),.,/,/,/,/,/
COc1ccc(Oc2coc3c(CN4CCOCC4)c(O)ccc3c2=O)cc1,.,/,.,.,2.94µM,.
CCOC(=O)c1cnc(-n2nc(C)cc2C)nc1NC1CCCC1,.,1.5µM,.,1.1µM,?,.
CC(=O)NCc1ccc(-c2csc(N)n2)s1,.,.,.,.,.,?
COc1ccc2oc(C(=O)OCC(=O)Nc3ccc(C)c(S(=O)(=O)N4CCOCC4)c3)c(C)c2c1,.,/,/,/,/,/
CCOC(=O)N1CCC(NC(=O)c2cccn3c(=O)c4cc(Br)ccc4nc23)CC1,.,2.62µM,.,.,.,.
COCCNC(=S)Nc1cccc2cnccc12,.,.,.,?,.,/
CCN(CC)S(=O)(=O)c1ccc(N2CCOCC2)c(NC(=S)NC(=O)c2ccco2)c1,.,2.6µM,.,?,1.5µM,.
CN(CC(=O)NC(=O)NC1CCCCC1)CC(=O)Nc1ccc(OC(F)(F)F)cc1,.,5.2µM,.,.,?,/
O=C(CSc1nc2ccccc2n1CC(=O)N1CCCC1)Nc1ccc2c(c1)OCO2,.,.,.,.,.,.
CN(C)c1nc(=NCc2ccco2)ss1,.,?,.,.,2.6µM,.
COc1cccc(-c2nn3c(-c4ccco4)nnc3s2)c1,.,.,.,.,8.3µM,.
COc1ccc([C@H]2C[C@H](O)[C@@H](n3cc(-c4ccc(F)cc4)nn3)CN2C(=O)C2CCCCC2)cc1,.,/,/,/,/,/
